Screening results as filed in PubChem BioAssay.
MKP-1 inh = MKP-1 phosphatase inhibitors, primary screen, biochemical, in vitro. recombinant MKP-1, OMFP hydrolysis fluorescence. inhibition, %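 (compounds tested at a single concentration somewhere between 10 and 100 µM)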. 65,000 compounds, 0.15% hits. AID 374, 2006;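 active means inhibition above about 50%, limit read from the data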
CatS inh = inhibitors of human cathepsin S, biochemical, compound mixtures. 62,000 compounds, 0.06% hits. P25774. inhibition, %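 (tested at 5 µM per compound within 10-compound mixtures)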. recombinant cathepsin S, AMC dipeptide fluorescence, pooled mixtures. AID 501, 2006; in the data active means inhibition above about 32%, passing the limit was not always enough
Target sequence (P25774 115-331 limits assumed): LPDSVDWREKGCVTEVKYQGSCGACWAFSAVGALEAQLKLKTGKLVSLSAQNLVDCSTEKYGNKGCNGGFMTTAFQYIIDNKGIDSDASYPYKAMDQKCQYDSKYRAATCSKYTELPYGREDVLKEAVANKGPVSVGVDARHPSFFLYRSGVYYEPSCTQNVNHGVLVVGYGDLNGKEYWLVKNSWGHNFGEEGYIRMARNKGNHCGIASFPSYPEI
Cdc25B block = inhibitors of Cdc25B phosphatase catalytic domain, primary screen, biochemical, OMFP fluorescence | M-phase inducer phosphatase 2 (Homo sapiens), P30305 | inhibition, %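 (compounds tested at 10 µM final in the well)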 | AID 368, 2006 | 65,000 compounds, 0.1% hits | recombinant Cdc25B, OMFP fluorescence Ex485/Em525; in the data active means inhibition above about 50%
CatL block = inhibitors of human cathepsin L, biochemical. Procathepsin L (Homo sapiens), P07711. purified cathepsin L, fluorogenic substrate, fluorescence. inhibition, %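 (tested at 10 µM)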. 58,000 compounds, 0.17% hits. AID 460, 2006; in the data active means inhibition above about 45%
CatB block = human cathepsin B inhibitors, primary screen, biochemical, fluorogenic substrate. inhibition, %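 (tested at 10 µM)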. AID 453, 2006. 63,000 compounds, 0.1% hits. purified cathepsin B, fluorescence; in the data active means inhibition above about 21%
CatB mixtures = cathepsin B inhibitors from pooled compounds, primary screen, biochemical, compound mixtures, AMC fluorescence | Purified cathepsin B, AMC dipeptide fluorescence | inhibition, %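 (ten-compound pools at 5 µM per compound and 50 µM total)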 | 62,000 compounds, 0.06% hits | AID 488, 2006; in the data active means inhibition above about 22%, passing the limit was not always enough
Redox 05 DTT = redox cycling H2O2 generation, 0.5 mM DTT, dose response, artefact control, biochemical, Cdc25B catalytic domain | EC50, µM | 30 compounds, 50% hits | shares compounds with Cdc25B block | cell-free redox cycling H2O2 generation | AID 682, 2007; in the data active means EC50 below about 30 µM
Redox 1 DTT = redox cycling H2O2 generation, 1 mM DTT, dose response, artefact control, biochemical, 1.0 mM DTT, Cdc25B catalytic domain; cell-free redox cycling H2O2 generation; EC50, µM; AID 683, 2007; 30 tested, under 10 active; shares compounds with Cdc25B block; in the data active means EC50 below about 50 µM
Redox cycler = redox cycling hydrogen peroxide production, dose response, artefact control, biochemical, probe assessment; Redox cycling H2O2 generation, DTT, phenol red/HRP; 60 tested, under 10 active; EC50, µM; shares compounds with MKP-1 inh; call rule not given here
Of the large screens only hits and unclear results are named; the others gave an inactive call (follow-up assays come after a bar, where shown). In the library only some 0.57% were active in any assay of this set; here they are far more common.

O=C1CC(=O)N(c2cccc(Cl)c2)C(=O)N1	none
c1cncc(C2CCCCN2Cc2ccc3c(c2)OCO3)c1 (stereo unspecified)	none
CN1C(=O)C(Cc2ccsc2)C(=O)N(C)C1=O	none
Cn1c(O)c(C=NC2CCN(Cc3ccccc3)CC2)c(=O)n(C)c1=O	none (no result: CatS inh, CatB mixtures)
CCCCNC(=O)c1c(N)n(CCCOC)c2nc3ccccc3nc12	none | Redox cycler inactive
Cc1cccc(NC(=O)CSc2nnc([C@@H](N)Cc3c[nH]c4ccccc34)o2)c1C	CatL block 101
CCn1nc(-c2ccccc2)nc2c(=O)n(C)c(=O)nc1-2	MKP-1 inh 98, Cdc25B block 101, CatL block 85, CatB block 76 (no result: CatS inh) | Redox 05 DTT 0.73 | Redox 1 DTT 1.6 | Redox cycler 14
COc1ccc(C2=NCC(=O)N(CC(=O)NCc3ccco3)c3sc4c(c32)CCCC4)cc1OC	Cdc25B block 56
Cc1nonc1-c1nc(-c2nonc2N)n[nH]1	CatB mixtures 22
COc1ccc(OC)c(N2C(=O)NC(=O)C(CCc3ccncc3)(CCc3ccncc3)C2=O)c1	none
